{"source": "the supplement of paper PMC8728848", "binders": {"B1": {"name": "ECL (Erythrina cristagalli), Q6YD91 (protein)", "chain": "VETISFSFSEFEPGNNDLTLQGAAIITQSGVLQLTKINQNGMPAWDSTGRTLYTKPVHIWDMTTGTVASFETRFSFSIEQPYTRPLPADGLVFFMGPTKSKPAQGYGYLGVFNNSKQDNSYQTLAVEFDTFSNPWDPPQVPHIGIDVNSIRSIKTQPFQLDNGQVANVVIKYDASSKILLAVLVYPSSGAIYTIAEIVDVKQVLPEWVDVGLSGATGAQRDAAETHDVYSWSFHASLPETND"}}, "experiment_in_all_cases": "glycan array binding signal (z-score within array); higher = stronger binding", "conditions_in_all_cases": "glycan notation: IUPAC condensed, linker removed", "key": {"Fuc(a1-2)Gal": {"target": "Fuc(a1-2)Gal", "method_in_brief": "(§1)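 Negative Z-scores can be read as non-binding. The Z-score is calculated within each array and then averaged across arrays of one protein sequence at different concentrations or buffers and across linkers. Arrays, 3228 in all, were curated from the Consortium for Functional Glycomics database and kept only where the protein sequence was available.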"}, "[1]": {"target": "Fuc(a1-2)Gal(b1-3)GalNAc(a1-3)[Fuc(a1-2)]Gal(b1-4)GlcNAc", "method_in_brief": "as §1"}, "[2]": {"target": "Fuc(a1-2)Gal(b1-3)[Fuc(a1-4)]GlcNAc(b1-3)[Gal(b1-4)GlcNAc(b1-6)]Gal(b1-4)Glc", "method_in_brief": "as §1"}, "[3]": {"target": "Fuc(a1-2)Gal(b1-4)GlcNAc(b1-2)Man(a1-3)[Fuc(a1-2)Gal(b1-4)GlcNAc(b1-2)Man(a1-6)]Man(b1-4)GlcNAc(b1-4)[Fuc(a1-6)]GlcNAc", "method_in_brief": "as §1"}, "[4]": {"target": "Fuc(a1-2)Gal(b1-4)GlcNAc(b1-3)[Fuc(a1-3)[Gal(b1-4)]GlcNAc(b1-6)]Gal(b1-4)Glc", "method_in_brief": "as §1"}, "[5]": {"target": "Fuc(a1-2)Gal(b1-4)GlcNAc(b1-6)GalNAc", "method_in_brief": "as §1"}, "[6]": {"target": "Fuc(a1-2)Gal(b1-4)[Fuc(a1-3)]GlcNAc(b1-2)Man(a1-3)[Fuc(a1-2)Gal(b1-4)[Fuc(a1-3)]GlcNAc(b1-2)Man(a1-6)]Man(b1-4)GlcNAc(b1-4)[Fuc(a1-6)]GlcNAc", "method_in_brief": "as §1"}, "[7]": {"target": "Fuc(a1-2)[Gal(a1-3)]Gal(b1-3)GlcNAc(b1-2)Man(a1-3)[Fuc(a1-2)[Gal(a1-3)]Gal(b1-3)GlcNAc(b1-2)Man(a1-6)]Man(b1-4)GlcNAc(b1-4)GlcNAc", "method_in_brief": "as §1"}, "[8]": {"target": "Fuc(a1-2)[Gal(a1-3)]Gal(b1-3)GlcNAc(b1-6)GalNAc", "method_in_brief": "as §1"}, "[9]": {"target": "Fuc(a1-2)[Gal(a1-3)]Gal(b1-4)GlcNAc", "method_in_brief": "as §1"}, "[10]": {"target": "Fuc(a1-2)[GalNAc(a1-3)]Gal(b1-4)GlcNAc(b1-2)Man(a1-3)[Fuc(a1-2)[GalNAc(a1-3)]Gal(b1-4)GlcNAc(b1-2)Man(a1-6)]Man(b1-4)GlcNAc(b1-4)[Fuc(a1-6)]GlcNAc", "method_in_brief": "as §1"}, "[11]": {"target": "Fuc(a1-2)[GalNAc(a1-3)]Gal(b1-4)[Fuc(a1-3)]GlcNAc(b1-3)GalNAc", "method_in_brief": "as §1"}, "[12]": {"target": "Fuc(a1-3)[Gal(b1-4)]GlcNAc(b1-6)GalNAc", "method_in_brief": "as §1"}, "[13]": {"target": "Gal(a1-3)Gal(b1-4)GlcNAc(b1-2)Man", "method_in_brief": "as §1"}, "[14]": {"target": "Gal(b1-3)GalNAc(b1-4)Gal(b1-4)Glc", "method_in_brief": "as §1"}, "[15]": {"target": "Gal(b1-3)[Neu5Ac(b2-6)]GalNAc", "method_in_brief": "as §1"}, "Gal(b1-4)GlcNAc(b1-2)Man": {"target": "Gal(b1-4)GlcNAc(b1-2)Man", "method_in_brief": "as §1"}, "[16]": {"target": "Gal(b1-4)GlcNAc(b1-2)Man(a1-3)[Gal(b1-4)GlcNAc(b1-2)Man(a1-6)]Man(b1-4)GlcNAc(b1-4)[Fuc(a1-6)]GlcNAc", "method_in_brief": "as §1"}, "[17]": {"target": "Gal(b1-4)GlcNAc(b1-2)[Gal(b1-4)GlcNAc(b1-4)]Man(a1-3)[Gal(b1-4)GlcNAc(b1-2)[Gal(b1-4)GlcNAc(b1-6)]Man(a1-6)]Man(b1-4)GlcNAc(b1-4)GlcNAc", "method_in_brief": "as §1"}, "[18]": {"target": "Gal(b1-4)GlcNAc(b1-2)[Gal(b1-4)GlcNAc(b1-6)]Man(a1-6)[Gal(b1-4)GlcNAc(b1-2)Man(a1-3)]Man(b1-4)GlcNAc(b1-4)[Fuc(a1-6)]GlcNAc", "method_in_brief": "as §1"}, "[19]": {"target": "Gal(b1-4)GlcNAc(b1-3)Gal(b1-4)GlcNAc(b1-2)Man(a1-3)[Gal(b1-4)GlcNAc(b1-3)Gal(b1-4)GlcNAc(b1-2)Man(a1-6)]Man(b1-4)GlcNAc(b1-4)[Fuc(a1-6)]GlcNAc", "method_in_brief": "as §1"}, "[20]": {"target": "Gal(b1-4)GlcNAc(b1-3)Gal(b1-4)GlcNAc(b1-2)[Gal(b1-4)GlcNAc(b1-3)Gal(b1-4)GlcNAc(b1-6)]Man(a1-6)[Gal(b1-4)GlcNAc(b1-3)Gal(b1-4)GlcNAc(b1-2)Man(a1-3)]Man(b1-4)GlcNAc(b1-4)[Fuc(a1-6)]GlcNAc", "method_in_brief": "as §1"}, "[21]": {"target": "Gal(b1-4)GlcNAc(b1-3)Gal(b1-4)GlcNAc(b1-3)Gal(b1-4)GlcNAc(b1-2)[Gal(b1-4)GlcNAc(b1-3)Gal(b1-4)GlcNAc(b1-3)Gal(b1-4)GlcNAc(b1-6)]Man(a1-6)[Gal(b1-4)GlcNAc(b1-3)Gal(b1-4)GlcNAc(b1-3)Gal(b1-4)GlcNAc(b1-2)Man(a1-3)]Man(b1-4)GlcNAc(b1-4)[Fuc(a1-6)]GlcNAc", "method_in_brief": "as §1"}, "[22]": {"target": "Gal(b1-4)GlcNAc(b1-3)Gal(b1-4)GlcNAc(b1-3)Gal(b1-4)GlcNAc(b1-3)Gal(b1-4)GlcNAc(b1-2)Man(a1-3)[Gal(b1-4)GlcNAc(b1-3)Gal(b1-4)GlcNAc(b1-3)Gal(b1-4)GlcNAc(b1-3)Gal(b1-4)GlcNAc(b1-2)Man(a1-6)]Man(b1-4)GlcNAc(b1-4)GlcNAc", "method_in_brief": "as §1"}, "[23]": {"target": "Gal(b1-4)GlcNAc(b1-3)Gal(b1-4)GlcNAc(b1-3)Gal(b1-4)GlcNAc(b1-3)Gal(b1-4)GlcNAc(b1-2)[Gal(b1-4)GlcNAc(b1-3)Gal(b1-4)GlcNAc(b1-3)Gal(b1-4)GlcNAc(b1-3)Gal(b1-4)GlcNAc(b1-6)]Man(a1-6)[Gal(b1-4)GlcNAc(b1-3)Gal(b1-4)GlcNAc(b1-3)Gal(b1-4)GlcNAc(b1-3)Gal(b1-4)GlcNAc(b1-2)Man(a1-3)]Man(b1-4)GlcNAc(b1-4)[Fuc(a1-6)]GlcNAc", "method_in_brief": "as §1"}}, "note": "The full list was thinned out, with the strongest signals kept by preference."}
{"binder": "B1", "values": [{"measurement": "glycan array binding signal (z-score)", "setting": "Fuc(a1-2)Gal", "value": -0.188}, {"measurement": "glycan array binding signal (z-score)", "setting": "[1]", "value": -0.443}, {"measurement": "glycan array binding signal (z-score)", "setting": "[2]", "value": -0.094}, {"measurement": "glycan array binding signal (z-score)", "setting": "[3]", "value": -0.031}, {"measurement": "glycan array binding signal (z-score)", "setting": "[4]", "value": 0.053}, {"measurement": "glycan array binding signal (z-score)", "setting": "[5]", "value": -0.165}, {"measurement": "glycan array binding signal (z-score)", "setting": "[6]", "value": -0.185}, {"measurement": "glycan array binding signal (z-score)", "setting": "[7]", "value": -0.173}, {"measurement": "glycan array binding signal (z-score)", "setting": "[8]", "value": -0.206}, {"measurement": "glycan array binding signal (z-score)", "setting": "[9]", "value": -0.306}, {"measurement": "glycan array binding signal (z-score)", "setting": "[10]", "value": -0.274}, {"measurement": "glycan array binding signal (z-score)", "setting": "[11]", "value": 0.775}, {"measurement": "glycan array binding signal (z-score)", "setting": "[12]", "value": 0.251}, {"measurement": "glycan array binding signal (z-score)", "setting": "[13]", "value": -0.116}, {"measurement": "glycan array binding signal (z-score)", "setting": "[14]", "value": -0.141}, {"measurement": "glycan array binding signal (z-score)", "setting": "[15]", "value": -0.546}, {"measurement": "glycan array binding signal (z-score)", "setting": "Gal(b1-4)GlcNAc(b1-2)Man", "value": -0.311}, {"measurement": "glycan array binding signal (z-score)", "setting": "[16]", "value": 0.114}, {"measurement": "glycan array binding signal (z-score)", "setting": "[17]", "value": 4.03}, {"measurement": "glycan array binding signal (z-score)", "setting": "[18]", "value": 5.09}, {"measurement": "glycan array binding signal (z-score)", "setting": "[19]", "value": 4.13}, {"measurement": "glycan array binding signal (z-score)", "setting": "[20]", "value": 6.18}, {"measurement": "glycan array binding signal (z-score)", "setting": "[21]", "value": 5.28}, {"measurement": "glycan array binding signal (z-score)", "setting": "[22]", "value": 3.58}, {"measurement": "glycan array binding signal (z-score)", "setting": "[23]", "value": 5.63}]}
